PI4K2A inh = PI4K2A (human) kinase inhibition; actives 0.13% (n = 420,000); activity change, negative = inhibition, % at 76.9 µM; AID 1346378; purified PI4K2A, ADP-Glo luminescence, 1 h; hits give low values; in the data active means activity change below about -50%; inconclusive means mostly about -30% to -49%;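 further: -100% = wells without enzyme as full effect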
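Compounds are screened against recombinant PI4K2A using PI as substrate and ATP, the latter dispensed at 300 microM. Reactions run one hour at ambient temperature before ADP-Glo detection; full inhibition defined by wells lacking enzyme.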
Pol iota inh = blocks human DNA polymerase iota activity; Pol iota fluorescent replication assay, 10 min; actives 1% (n = 390,000); Q9UNA4; Potency, µM (top dose mostly 115 µM), for the others: top-dose activity, negative = inhibition, usual class: inhibitors; further: potency means the concentration at half of the fitted maximal effect
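Fluorescent replication assay read twice, at 0 min and 10 min after adding 50 nM (final) substrate. Enzyme (10 nM) and compounds were first incubated 15 min at room temperature; enzyme-free buffer wells were negative controls.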
Pol kappa inh = inhibitors of human DNA polymerase kappa | actives 0.53% (n = 400,000) | purified Pol kappa, fluorescent DNA synthesis assay, 10 min | Q9UBT6 | Potency, µM (top dose mostly 107 µM), inactives show at the top dose activity, negative = inhibition, actives largely listed as inhibitors; further: potency means the concentration at half of the fitted maximal effect; on the % scale 0 is the no-effect control and ±100 the full control effect
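Readout: fluorescence, taken kinetically at 0 and 10 min. Conditions: 10 nM Pol kappa, 15 min RT compound preincubation, 50 nM substrate final. Controls: enzyme-free buffer wells.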
Pol beta inh = inhibitors of human DNA polymerase beta; P06746; Pol beta primer extension/strand displacement, fluorescence kinetic; Potency, µM (series often up to 114 µM), for the others: at the top dose activity change, negative = inhibition, actives largely listed as inhibitors; actives 1.3% (n = 340,000); AID 485314; further: potency means the concentration at half of the fitted maximal effect; on the % scale 0 is the no-effect control and ±100 the full control effect
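Enzyme-only controls used 10 nM Pol beta; buffer lacking enzyme served as negative control. Compound preincubated 15 min, then 50 nM substrate added; 0 and 10 min reads at room temperature.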
POLH inh = DNA polymerase eta (human) inhibition; recombinant Pol eta, fluorescent DNA replication assay; Q9Y253; AID 588591; Potency, µM (top dose mostly 114 µM), inactives show at the highest dose activity change, negative = inhibition, most hits filed as inhibitors; actives 1.2% (n = 390,000); further: potency means the concentration at half of the fitted maximal effect; on the % scale 0 is the no-effect control and ±100 the full control effect
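Pol eta at 10 nM preincubated with compounds 15 min at room temperature; reaction started with fluorescent substrate (50 nM final) and read kinetically at 0 and 10 min.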
PI5P4Ka inh = PI5P4K alpha (human) kinase inhibition. P48426. PI5P4Kalpha enzyme, ADP-Glo luminescence, 60 min; hits give low values. max response, %. actives 1.2% (n = 330,000). AID 652105; active means max response of -50% or lower; inconclusive means between -30% and -50%; inactive means -30% or higher; further: value at the top dose of about 77 µM; on the % scale 0 is the no-effect control and ±100 the full control effect
Target sequence (P48426 whole entry, looked up): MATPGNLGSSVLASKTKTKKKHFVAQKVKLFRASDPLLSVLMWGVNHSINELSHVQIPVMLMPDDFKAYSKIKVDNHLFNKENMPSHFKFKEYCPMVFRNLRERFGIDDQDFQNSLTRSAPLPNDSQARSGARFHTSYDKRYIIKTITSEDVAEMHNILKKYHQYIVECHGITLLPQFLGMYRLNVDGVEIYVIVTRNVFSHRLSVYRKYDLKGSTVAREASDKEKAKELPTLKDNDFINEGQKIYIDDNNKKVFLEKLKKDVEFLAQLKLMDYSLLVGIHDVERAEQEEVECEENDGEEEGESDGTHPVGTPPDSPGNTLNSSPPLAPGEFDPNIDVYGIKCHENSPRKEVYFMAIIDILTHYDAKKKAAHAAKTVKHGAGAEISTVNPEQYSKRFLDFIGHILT
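Luminescence from ADP-Glo served as readout of PI5P4Kalpha activity in a qHTS format. Reaction: enzyme, substrate, compound, ATP at 5 microM final, 60 min at RT.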
Numbers without * were called inactive; ? = inconclusive; / = no result given; ! = a repeat was not active; [ ] = remark or other dose. Only some compounds are listed: those with a hit (about 2.8% of all), similar ones and a draw of the others. Unless noted, the call rests on the fitted dose curve; in most records, active means well fitted inhibition curve with a large enough effect; inconclusive means small, poorly fitted or top-dose-only effect, or another doubt; inactive means no such curve, though single readings can be large or run the other way.

SMILES	PI4K2A inh	Pol iota inh	Pol kappa inh	Pol beta inh	POLH inh	PI5P4Ka inh
COc1ccc(-c2noc(CSc3nnc(-c4ccncc4)n3-c3ccc(OC)cc3)n2)cc1	1	-9%	-8%	-4%	-13%	/
COc1ccccc1-c1nnc2sc(COc3ccc(Cl)cc3Cl)nn12	-5	-15%	-25%	56µM*	-10%	/
Cc1nn(-c2ccccc2)c2c1cc1c(=O)[nH]c(=O)nc-1n2-c1cccc(C(F)(F)F)c1	3	?	-7%	-26%	-14%	/
O=c1cc(-c2ccccc2)oc2cc(O)c(O)cc12	/	/	3.2µM*	/	/	/
CNC(=S)N/N=C(\C)c1ccc2c(c1)OCO2	-3	22%	-4%	-2%	-14%	-65*
CCc1nnc(N/N=C/c2ccc(-c3ccc([N+](=O)[O-])cc3)o2)n1N	-17	32µM*	-4%	-26%	-21%	1
CN(C)c1ccc(/C=C2\CCc3cc(N)ccc32)cc1	/	7%	-9%	/	/	/
COc1ccccc1N1CCN(C(=O)CN2C(=O)COc3ccc(S(=O)(=O)N4CCC(C)CC4)cc32)CC1	2	8%	-6%	31%	-7%	/
Cc1cc(NC(=O)COCc2cc(-c3ccc(F)cc3)on2)ccc1Br	-7	9%	-22%	0%	-13%	/
COc1ccccc1CNC(=O)/C=C/c1ccc(Br)o1	-22	?	-20%	8.9µM*	-10%	-8
COc1ccc(N=C2NC(=O)/C(=C/c3ccc(O)c(OC)c3)S2)cc1	1	?	-29%	40µM*	?	-62*
O=C(O)C(S)C(S)C(=O)O (stereo not drawn)	-12	?	?	/	?	-55*
CC(C)(C)n1ncc2c(=O)n(Cc3ccccc3-c3ccccc3)cnc21	/	14%	4%	/	/	/
CC[C@@]1(O)C(=O)OCc2c1cc1n(c2=O)Cc2c-1nc1ccccc1c2/C=N/OC(C)(C)C	4	/	/	/	/	/
Cc1ccc(NC(=O)c2cc3ccccc3oc2=N)cc1	-8	?	9%	11%	-5%	4
Cc1ccccc1NC(=O)CN1C(=O)S/C(=C\c2ccc(-c3cccc(C(=O)O)c3C)o2)C1=O	1	?	?	35µM*	?	2
Cc1cc(O)c(C(=O)/C=C/c2ccc(C(C)C)cc2)c(=O)o1	-2	-8%	-19%	4%	-13%	-63*
CC(C)(C)n1ncc2c(=O)n(Cc3cccc(F)c3)cnc21	/	-10%	8%	/	/	/
O=C1/C(=C/c2cccnc2)CC/C1=C\c1cccnc1	4	12%	-8%	0%	-9%	-11
CCCCOC(=O)n1c(=S)oc2cc(Cl)ccc21	-15	8%	0%	3%	9%	-55*
CC1(C)Cc2c(C#N)c(N3CCN(C(=O)c4ccccc4)CC3)nc(-c3ccco3)c2CS1	-10	?	-22%	28µM*	32µM*	?
Cc1ccc(OCCn2cc(C(=O)c3ccco3)c3ccccc32)cc1C	0	-3%	-22%	1%	-17%	/
CCOc1ccccc1CNC(=O)c1cc2c(=O)n(Cc3ccco3)ccc2nc1C	-13	3%	8%	3%	-14%	/
O=C(O)C1Nc2c(C(F)(F)F)ccc(Cl)c2C2C=CCC12 (stereo not drawn)	4	?	-6%	45µM*	?	-27
CCc1nnc(NS(=O)(=O)c2ccc(NS(=O)(=O)c3ccccc3[N+](=O)[O-])cc2)s1	-3	-3%	-2%	-2%	6%	-19
SMILES	PI4K2A inh	Pol iota inh	Pol kappa inh	Pol beta inh	POLH inh	PI5P4Ka inh
O=C(O)CCC(=O)N1CCc2cc(S(=O)(=O)N3CCCCC3)ccc21	-1	9%	-11%	35%	-7%	/
O=C1C=C(NCc2ccc(Cl)cc2)CC(c2ccco2)C1 (stereo not drawn)	3	?	-26%	?	?	?
O=C(CCC(=O)N1CCN(c2ccc(O)cc2)CC1)c1cccs1	1	71µM*	-12%	?	-21%	-7
Nc1cccc2nsnc12	-4	?	-16%	2%	3%	-14
CNc1c(Br)cc(C(O)C2=CCc3ccccc32)cc1Br (stereo not drawn)	/	-17%	6%	/	/	/
CCOC(=O)CC[C@H]1CC[C@]2(CCCN(Cc3ccccc3)C2)O1	1	/	/	/	/	/
O=C(NC1CCCCC1)[C@@H]1CC=C[C@@H]2CCN(Cc3ccc(Cl)c(Cl)c3)C(=O)[C@@H]21	/	-8%	-9%	/	/	/
O=c1c(-c2ccc(Cl)cc2)nc2cnc(Oc3ccccc3)nc2n1C1CC1	/	/	-4%[60.1 µM]	/	/	/
CCc1ccc(NC(=O)Cn2c(=O)ccc3cc(S(=O)(=O)N4CCCC4)ccc32)cc1	-2	18%	-2%[60.1 µM]	7%	89µM*	/
Cc1cc(C)c([N+](=O)[O-])cc1-c1ccc(/C=N/c2c(-c3ccco3)nc3ccccn23)o1	?	?	?	50µM*	-5%	?
CS(=O)(=O)c1ccccc1C(=O)Nc1ccc(-c2nc3ccccc3[nH]2)cc1	-6	12%	-1%	19%	-8%	-5
Cc1noc(NS(=O)(=O)c2ccc(NC(=O)Nc3ccc(Cl)c(Cl)c3)cc2)c1C	-9	?	-4%	?	50µM*	-23
Nc1c(N=Nc2ccc(-c3ccc(N=Nc4cc(S(=O)(=O)O)c5ccccc5c4N)cc3)cc2)cc(S(=O)(=O)O)c2ccccc12	/	/	1.1µM*	/	/	/
CCOC(=O)C1=C(c2ccccc2)N=c2s/c(=C\c3ccc(O)cc3)c(=O)n2C1c1cccs1 (stereo not drawn)	-8	45µM*	-29%	?	-12%	/
CN=c1scc(-c2ccccc2F)n1/N=C/c1ccc(O)c(O)c1O	-29	?	?	1.4µM*	?	-54*
COc1cc(/C=C2/C(=O)ON=C2C)cc(Cl)c1O	-6	?	2%	27%	-19%	-59*
COc1ccc(NC(=O)c2ccco2)cc1NC(=O)COc1ccc(Cl)cc1C	1	-4%	-11%	?	79µM*	/
